Measured values published in PubChem BioAssay (Tox21).
Where “and” joins values, the source holds several entries; their conditions need not be identical. Equal values may be shown once. Records with an inconclusive call do not appear. Where a call stands in place of a potency, no number is given. A structure can be active in one record and inactive in another. Calls of active or inactive are those of the source. Calls follow the shape of the dose curve; as a rule, active = well fitted curve in the direction sought with a large enough effect in the repeat runs; inconclusive = weak or mixed curves; inactive = no such curve, though single readings can be large; an effect the other way counts as inactive or inconclusive.

Legend:
[1] = A CellTox Green Cytotoxicity Assay to monitor cytotoxicity in HepG2 cells - 0 hour (AID 1224882); conditions: CellTox Green fluorescence; series mostly up to 76.8 µM; also: nearly all actives have a fitted effect of over 35% in size; also: potency is read from the fitted curve at half-maximal effect
Summary of the method: (§1)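 Real-time cytotoxicity: fluorescence of a cell-impermeant cyanine dye binding DNA of dead HepG2 cells, measured repeatedly (0–40 h) during compound exposure at 37 C. Cells seeded 600/well with reagent, dosed after 5 h.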

[2] = A CellTox Green Cytotoxicity Assay to monitor cytotoxicity in HepG2 cells - 32 hour (AID 1224883); conditions: CellTox Green fluorescence; series mostly up to 76.8 µM; also: nearly all actives have a fitted effect of over 50% in size; also: potency is read from the fitted curve at half-maximal effect
Summary of the method: as §1

[3] = A CellTox Green Cytotoxicity Assay to monitor cytotoxicity in HEK293 cells - 8 hour (AID 1224884); conditions: CellTox Green fluorescence; series mostly up to 76.8 µM; also: nearly all actives have a fitted effect of over 35% in size; also: potency is read from the fitted curve at half-maximal effect
Summary of the method: (§2)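 Fluorescence from a DNA-binding dye excluded by viable cells was measured repeatedly in the same HEK293 wells (600 cells/well) during continuous compound exposure at 37 C. Each assay gives one read point: 0, 8, 16, 24, 32 or 40 h.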

[4] = qHTS RealTime-Glo MT Cell Viability Assay in HepG2 cells - 16 hour (AID 1224885); conditions: RealTime-Glo luminescence; series mostly up to 76.8 µM; also: nearly all actives have a fitted effect of over 50% in size; also: potency is read from the fitted curve at half-maximal effect
Summary of the method: (§3)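 Viability was tracked continuously by NanoLuc luminescence from prosubstrate reduced by living HepG2 cells, at successive time points over 40 h of compound exposure. Cells with reagent were preincubated 5 h at 37 °C before compound addition.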

[5] = qHTS RealTime-Glo MT Cell Viability Assay in HEK293 cells - 8 hour (AID 1224887); conditions: RealTime-Glo luminescence; series mostly up to 76.8 µM; also: nearly all actives have a fitted effect of over 50% in size; also: potency is read from the fitted curve at half-maximal effect
Summary of the method: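 Luminescence, which tracks viable cell number through reduction of the prosubstrate to a NanoLuc substrate, was read over continuous 37 C culture. Cells (600/well) were premixed with reagent and rested 5 h before 23 nL of compound in DMSO was pinned.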

[6] = qHTS RealTime-Glo MT Cell Viability Assay in HepG2 cells - 0 hour (AID 1224889); conditions: RealTime-Glo luminescence; series mostly up to 76.8 µM; also: nearly all actives have a fitted effect of over 50% in size
Summary of the method: as §3

[7] = A CellTox Green Cytotoxicity Assay to monitor cytotoxicity in HepG2 cells - 8 hour (AID 1224890); conditions: CellTox Green fluorescence; series mostly up to 76.8 µM; also: nearly all actives have a fitted effect of over 45% in size; also: potency is read from the fitted curve at half-maximal effect
Summary of the method: as §1

[8] = qHTS RealTime-Glo MT Cell Viability Assay in HEK293 cells - 24 hour (AID 1224886); conditions: RealTime-Glo luminescence; series mostly up to 76.8 µM; also: nearly all actives have a fitted effect of over 50% in size; also: potency is read from the fitted curve at half-maximal effect
Summary of the method: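 Viability tracked continuously by luminescence as live cells reduce a prosubstrate for NanoLuc; HEK293 cells preincubated 5 h, compound-treated at 37 C, and read at 0, 8, 16, 24, 32 and 40 h.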

[9] = A CellTox Green Cytotoxicity Assay to monitor cytotoxicity in HEK293 cells - 16 hour (AID 1224888); conditions: CellTox Green fluorescence; series mostly up to 76.8 µM; also: nearly all actives have a fitted effect of over 35% in size; also: potency is read from the fitted curve at half-maximal effect
Summary of the method: as §2

[10] = qHTS assay to identify small molecule antagonists of the estrogen receptor alpha (ER-alpha) signaling pathway using the BG1 cell line in the presence of 0.1 nM 17-beta-estradiol - cell viability counter screen (AID 1259241); conditions: VM7Luc4E2 (BG1) viability, CellTiter-Fluor protease, 22 h, 0.1 nM estradiol agonist added; series mostly up to 92.4 µM; also: nearly all actives have a fitted effect of over 40% in size; also: potency is read from the fitted curve at half-maximal effect
Summary of the method: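 Live-cell protease activity (CellTiter-Fluor fluorescence, 30 min) was read in the same wells after VM7Luc4E2 cells had been exposed to compounds with 0.1 nM 17beta-estradiol for 22 hr at 37C.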

Row | SMILES | Potency [1] | Potency [2] | Potency [3] | Potency [4] | Potency [5] | outcome [6] | Potency [7] | Potency [8] | Potency [9] | Potency [10]
1 | CCCC[P+](CC)(CCCC)CCCC (tested in a mixture with another compound) | inactive | inactive | inactive | inactive | inactive | inactive | inactive |  |  | 
2 | CCCCCCCCn1sccc1=O | inactive |  | 36.3 µM (active) | 43.7 µM (active) and 16.2 µM (active) | 39 µM (active) and 40.8 µM (active) | inactive | 25.7 µM (active) | 12.3 µM (active) and 12.9 µM (active) | 51.3 µM (active) | 
3 | C[C@]12C=CC3=C4CCC(=O)C=C4CC[C@H]3[C@@H]1CC[C@@H]2O | inactive |  | inactive | inactive | inactive | inactive | inactive | inactive | inactive | 
4 | Cc1cnc(C2=NC(C)(C(C)C)C(=O)N2)c(C(=O)O)c1 (configuration not stated) | inactive |  | inactive | inactive | inactive | inactive | inactive | inactive | inactive | 
5 | Nc1ccc2c(c1)Cc1ccccc1-2 | inactive | inactive | inactive | inactive | inactive | inactive | inactive |  | inactive | inactive
6 | CC(=O)NNc1ccccc1 | inactive | inactive | inactive | inactive | inactive |  | inactive | inactive | inactive | inactive
7 | N#CC(C#N)=Cc1ccc(O)c(O)c1 | 23.9 µM (active) |  | inactive | inactive | inactive | inactive | inactive | inactive | inactive | inactive
8 | CCC(C)(C)c1ccc(O)c(C(C)(C)CC)c1 | inactive | 30.6 µM (active) | 48.5 µM (active) and inactive |  | 24.3 µM (active) | inactive |  | 43.2 µM (active) |  | inactive
9 | C=CCOC(=O)C(C)(C)OC(=O)c1cc(-n2c(=O)cc(C(F)(F)F)n(C)c2=O)ccc1Cl | inactive | inactive | inactive | inactive |  | inactive | inactive | 19.1 µM (active) | inactive | 
10 | CC(C)(C)NCC(O)c1ccccc1Cl (configuration not stated) | inactive |  | inactive | inactive | inactive | inactive | inactive | inactive | inactive | 
11 | COP(=O)(OC)OC(Br)C(Cl)(Cl)Br (configuration not stated) | inactive | inactive | inactive | inactive | inactive |  | inactive |  | inactive | inactive
12 | Cc1nc2ccccc2c(=O)n1-c1ccccc1Cl | inactive | inactive | inactive |  | 24 µM (active) |  | inactive | 21.4 µM (active) | inactive | 
13 | Nc1ccccc1C(=O)OCCc1ccccc1 | inactive | 21.9 µM (active) | inactive and 34.7 µM (active) | inactive | 21.9 µM (active) | inactive | inactive and 24.5 µM (active) | 21.9 µM (active) |  | inactive
14 | O=C(O)C(Cl)(Cl)Br | inactive | inactive | inactive | inactive | inactive | inactive | inactive | inactive |  | inactive
15 | CCC(=O)O[C@@H]1C=C2CCC3C(CCC4(C)C3CC[C@@H]4OC(=O)CC)C2CC1 (some centres not stated) | inactive | inactive | inactive | inactive |  | inactive |  | inactive | inactive | inactive
16 | Nc1cccc2ccccc12 | inactive |  | inactive | inactive | inactive | inactive | inactive | inactive | inactive | 
17 | FC(Cl)(Cl)C(F)(Cl)Cl | inactive |  | inactive | inactive | inactive | inactive | inactive | inactive | inactive | inactive
18 | CC[N+]1(CCOC(=O)C(O)(c2ccccc2)c2ccccc2)CCCCC1 | inactive | inactive | inactive | inactive | inactive |  | inactive | inactive | inactive | inactive
19 | CCC1(C2=NCCN2)Cc2ccccc2O1 (configuration not stated) | inactive |  | inactive | inactive | inactive | inactive | inactive | inactive | inactive | inactive
20 | [Cl-].[Cl-].[Hg+2] | inactive | 24.4 µM (active) and 3.09 µM (active) | inactive and 15.5 µM (active) | 48.8 µM (active) and 3.89 µM (active) | 43.5 µM (active) and 3.47 µM (active) |  | 48.8 µM (active) and 4.9 µM (active) |  | 38.7 µM (active) and 11 µM (active) | 27.2 µM (active) and 21.7 µM (active)
21 | CC(C)CCCCCCCOC(=O)c1ccccc1C(=O)OCCCCCCCC(C)C | inactive |  | inactive | inactive | inactive | inactive | inactive | inactive | inactive | 
22 | CC[N+]1(C)CCCC(OC(=O)C(O)(c2ccccc2)c2ccccc2)C1 (configuration not stated) | inactive | inactive | inactive | inactive | inactive |  | inactive | inactive | inactive | inactive
